Screens deposited in PubChem by National Center for Advancing Translational Sciences (NCATS).
HCMV inh – blocks human cytomegalovirus replication; activity change, negative = inhibition, % at 57.5 µM; HFF cells, HCMV-luciferase reporter, 72 h; active compounds read low; 410,000 compounds, 4.5% hits; in the data active = activity change below about -60%; inconclusive = no clear call, values can overlap the other calls; inactive = above about -39%
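Luciferase read-out from HCMV-luciferase-infected HFFs (MOI 1 PFU/cell) 72 h post infection at 37C; compounds added after 16 h cell attachment; activity normalized between buffer-only basal and Salinomycin (10uM) inhibitor controls.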
Pf growth 48h – P. falciparum growth inhibition at 48 hours (one generation) | P. falciparum luciferase growth in erythrocytes, 48 h | Potency, µM (doses to about 28.7 µM), without a hit: top-dose activity change, negative = inhibition, hits mostly inhibitors | 310,000 compounds, 5.9% hits | AID 504832; note: potency is the fitted concentration of half-maximal effect
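Luciferase-expressing P. falciparum in infected erythrocytes (2% hematocrit, 0.1% parasitemia final) in RPMI 1640/0.5% Albumax were exposed to compound for 48 hours at 37 C, 5% CO2; growth read as luminescence.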
HCV inhibitor – inhibitors of hepatitis C virus infection; AID 651820; 340,000 compounds, 3.4% hits; Potency, µM (doses to about 41.8 µM), without a hit: top-dose activity change, negative = inhibition, hits mostly inhibitors; Huh7.5.1 HCVcc-Cre infection, luciferase reporter, 44 h; note: potency is the fitted concentration of half-maximal effect
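1,000 cells/well; 4 h culture; + compound; + HCVcc-Cre (~0.5 moi); 44 h; luciferase substrate, RT 15 min; read 15 sec.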
Pf growth 96h – P. falciparum growth inhibition at 96 hours; P. falciparum luciferase reporter growth, 96 h; Potency, µM (top dose mostly 28.7 µM), without a hit: at the top dose activity change, negative = inhibition, actives largely listed as inhibitors; 320,000 compounds, 6.9% hits; AID 504834; note: potency is the fitted concentration of half-maximal effect
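Parasite growth measured via integrated firefly luciferase reporter in P. falciparum. Infected erythrocytes at 2% hematocrit, 0.05% parasitemia final were treated 96 hours at 37 C under 5% CO2, and luminescence was read.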
Active calls of the source: *; ? = inconclusive; nt = no result given; ! = not active in a repeat; [ ] = remark or other dose. A selection: hits, their analogues and other compounds. The true share with any hit is near 13%. Unless noted, calls come from the whole dose curve; as a rule, active = well fitted inhibition curve with a large enough effect; inconclusive = small, poorly fitted or top-dose-only effect, or another doubt; inactive = no such curve, though single readings can be large or run the other way. % is set by controls: 0 for no effect and ±100 for the full control effect.

SMILES	HCMV inh	Pf growth 48h	HCV inhibitor	Pf growth 96h
CCOC(=O)c1sc(NC(=O)CCSC)nc1C	-17	?	-8%	16%
COc1cccc(NC(=O)c2sc(-n3nc(C)c(Cc4ccccc4Cl)c3C)nc2C)c1	60	nt	nt	nt
COc1cccc(N2CCN(C(=O)CN3CCSc4ccc(S(=O)(=O)N(C)C)cc43)CC2)c1	5	nt	nt	nt
CCc1ccc2c(c1)cc(CN(C(=S)Nc1ccc(Cl)cc1)C1CC1)c1nnnn12	-23	2.9µM*	-16%	?
Cc1ccc(O)c(C2=NNC(c3ccc(Cl)cc3)C2)c1 (configuration not stated)	96	?	?	?
COc1ccc([N+](=O)[O-])cc1-n1cnnn1	14	12%	5%	1.5µM*
Cc1ccc(NC(=O)C(C)N2CCc3ccccc3C2)cc1 (configuration not stated)	8	23%	-1%	28%
COC(=O)C1=C(c2ccc(OC(F)(F)F)cc2)C[C@@H]2CC[C@H]1N2C(=O)NCc1cc(C)oc1C(F)(F)F	-37	12µM*	?	8.3µM*
CCOc1ccc(NC(=O)c2ccc3c(SCC(=O)O)c4c(nc3c2)CCC4)cc1	-9	nt	nt	nt
CSc1ccc(CCNC(=O)c2ccc(-c3nc(COc4ccc(C)cc4)c(C)o3)cc2)cc1	16	nt	nt	nt
O=C(CCn1c(=S)[nH]c2cc3c(cc2c1=O)OCO3)NCc1cccc(Cl)c1	1	-15%	-28%	?
Cc1cccc(C(=O)N2CCC[C@H]2C(=O)N2CCC[C@H]2C(=O)NCc2ccncc2)c1	1	nt	nt	nt
COc1ccc(/C=C2\SC(=S)N(CCCC(=O)Nc3ccccn3)C2=O)cc1OC	-99*	?	?	?
CCOc1ccccc1N(C)C(=O)Cn1nc(Cc2cccnc2)c2ccccc2c1=O	-72*	nt	nt	nt
Cn1c(CSc2ncccn2)nnc1SCC(=O)N1CCCC1	59	11%	-2%	?
Cc1ccccc1NC(=O)CN1C(=S)NC(C)(C)CC1C (configuration not stated)	-4	10%	12%	?
COc1cc(CN(C(=O)COc2ccc(Cl)cc2)c2ccccn2)cc(OC)c1OC	6	nt	nt	nt
COc1ccc(-c2noc(CCCC(=O)Nc3ccc(C(N)=O)cc3)n2)cc1	-90*	-2%	-2%	?
O=C(Nc1ccc(Br)cc1F)c1ncoc1-c1ccco1	10	nt	nt	nt
Cc1cc(C)cc(NC(=O)CSc2oc(-c3ccco3)nc2S(=O)(=O)c2ccc(Cl)cc2)c1	-62*	nt	nt	nt
O=[N+]([O-])c1ccccc1/C=C/C=N/Nc1ccc(S(=O)(=O)Nc2ccc(Cl)cc2)cc1[N+](=O)[O-]	52	12µM*	-18%	-7%
Cc1cc(C)cc(NC(c2cccc(Cl)c2)c2nnc(-c3ccccc3)o2)c1 (configuration not stated)	-5	nt	nt	nt
O=C(CS(=O)(=O)c1cccc2nsnc12)N1CCN(c2ccc(F)cc2)CC1	-14	nt	nt	nt
CC(C)(C)OC(=O)N1CCC(c2c(C(=O)NC3CC3)cnn2-c2ccccc2)CC1	-17	12µM*	4%	15%
COC(=O)C1=C(C)N(Cc2cccc(C(F)(F)F)c2)C(=NCc2ccc3c(c2)OCO3)NC1c1cccc(F)c1 (configuration not stated)	-24	nt	nt	nt
SMILES	HCMV inh	Pf growth 48h	HCV inhibitor	Pf growth 96h
Cc1cc(O)c2c(c1)C(=O)C13C(=C2O)C(=O)[C@H]2[C@@H](O)[C@@H]1[C@H]1[C@H](O)[C@@H]3C(=O)C3=C(O)c4c(O)cc(C)cc4C(=O)C312 (some centres not stated)	nt	4.1µM*	10µM*	3.3µM*
Cc1ccc(C)n1-c1ccc(C(=O)NC2CCN(Cc3ccccc3)CC2)cc1	-62*	?	?	12µM*
O=C(NCCc1c[nH]c2ccccc12)C1CCC(Cn2c(=S)[nH]c3ccccc3c2=O)CC1 (configuration not stated)	-68*	nt	4.5µM*	?
COc1ccc(Br)c(C(=O)Nn2c(C)nc3ccccc3c2=O)c1	-6	1%	3%	40%
COc1cccc(-c2nnn(C/C(N)=N/O)n2)c1	46	58%	11%	2.3µM*
COc1ccc(-n2nc(C(=O)Nc3ccccc3OC)c3c4ccccc4n(C)c3c2=O)cc1Cl	13	nt	nt	nt
CCCc1nc(SCC(=O)N2CCC(Cc3ccccc3)CC2)c2c(=O)n(C)c(=O)n(C)c2n1	-23	?	10µM*!	13%
CCn1cc(CN2CCN(CCC(C)C)C(CCO)C2)c2ccccc21 (configuration not stated)	-15	?	1%	-18%
CC1(C)CC(=O)c2cc(-c3nc(-c4ccccc4)cs3)c(=O)[nH]c2C1	-4	nt	nt	nt
Cc1cc(-c2ccccc2)cc(-c2ccccc2)[n+]1CCc1ccccc1	-98*	0.47µM*	?	0.52µM*
C/C=C/c1ccc(OCC(O)CN(C)Cc2ccc(SC)cc2)c(OC)c1 (configuration not stated)	-102*	nt	-21%	?
CC(=O)Nc1ccccc1-c1nc2ccc(C(=O)N3CCN(c4cc(C)ccc4C)CC3)cc2[nH]c1=O	-65*	nt	16%	?
Cc1ccc([N+](=O)[O-])cc1NC1OC(CO)C(O)C1O (configuration not stated)	-4	13%	14%	22%
COC(=O)C1=C(c2ccc(OC(F)(F)F)cc2)C[C@@H]2CC[C@H]1N2C(=O)NCc1cccc2ccccc12	-12	1.7µM*	10µM*	1.9µM*
COc1ccc(C(CC(=O)N2CCCC(C)C2)c2c(OC)cc(OC)c3ccc(=O)oc23)cc1 (configuration not stated)	-32	12µM*	11µM*	?
COc1cc2c(-c3ccc(O)cc3)nc3c(c(C)nn3-c3ccccc3)c2cc1OC	-72*	15µM*	11µM*	34%
O=C(Nc1ccccc1-c1nc2ccccc2s1)c1cc(Cl)cc(Cl)c1	13	nt	nt	nt
COc1ccc(-c2cc(NC(C)=O)c3ncc(-c4ccccc4)n3c2)c(OC)c1	-6	nt	nt	nt
COc1cccc(C(=O)C2CCCN(Cc3ccc4nsnc4c3)C2)c1 (configuration not stated)	-6	1%	1%	-16%
O=C(CCl)N1CCN(S(=O)(=O)c2ccc3ccccc3c2)CC1	-98*	?	?	?
CC1(C)CC(=O)C(C=NCCc2ccc(O)cc2)=C(O)C1	2	-14%	9%	5.2µM*
C/C(=N\Nc1ccc(S(N)(=O)=O)cc1[N+](=O)[O-])c1cccnc1	20	22%	-6%	-3%
CC(=O)Cc1nsc(Nc2ccc(F)cc2)n1	-23	2%	27%	10µM*
CC1CCN(C(=O)c2cccc(NC(=O)c3nsc4ccccc34)c2)CC1	61	nt	nt	nt
Cc1sc(NC(=O)CN2CCOCC2)nc1-c1ccc2c(c1)CCN2S(=O)(=O)c1ccccc1	-96*	12µM*	?	nt
COc1ccc(Nc2nc(CC(C)=O)ns2)cc1	78	111%	3%	2.6µM*
O=C1CSC(=S)N1c1ccccc1	13	nt	-26%	nt
Cc1ccc(NC(=O)C(=O)NCCc2csc3nc(-c4ccccc4C)nn23)cc1Cl	17	nt	nt	nt
COc1cc(NC(=O)C(CC(C)C)NS(=O)(=O)c2ccc3c(c2)CCN3C(C)=O)cc(OC)c1 (configuration not stated)	-4	nt	nt	nt
NC(=O)C1(N2CCCCC2)CCN(CC(=O)Nc2cc(Cl)ccc2Cl)CC1	-20	12µM*	?	18%
